Data on 40 molecules can be found in PubChem BioAssay AID2111 (National Center for Advancing Translational Sciences (NCATS), 2009).

Structures are written as SMILES. “And” between values parts separate entries of the source, which are not always exact repeats. Identical values can stand only once. A number with no mark means an inactive call. The source made the active and inactive calls. The call rests on the fitted dose curve; in most records, active means well fitted curve in either direction with a large enough effect; inconclusive means small, poorly fitted or top-dose-only effect; inactive means no such curve, though single readings can be large or run the other way.

The target in the experiment is Lysosomal alpha-glucosidase (Homo sapiens) (UniProt P10253). The experiment in a line: Confirmation of Inhibitors and Activators of Human alpha-Glucosidase From Spleen Homogenate Using an Alternate Red Fluorescent Susbtrate. The settings on record: resorufin-glucoside fluorescence; series mostly up to 62.8 µM; activity change, negative = inhibition: at the top concentration. The source says:
NIH Chemical Genomics Center [NCGC] NIH Molecular Libraries Probe Production centers Network [MLPCN] MLPCN Grant: 1R03MH084841-01 Assay Submitter (PI): Wei Zheng NCGC Assay Overview: Alpha-glucosidase is responsible for hydrolysis of terminal, non-reducing 1,4-linked alpha-D-glucose residues with release of alpha-D-glucose. It is a lysosomal hydrolase that is required for the degradation of a small percentage (1-3%) of cellular glycogen in human. Deficiency of this enzyme results in glycogen-storage disease type II (GSDII), also referred to as Pompe disease, an autosomal recessive disorder. Structurally normal glycogen is accumulated in lysosomes and cytoplasm in affected patients, primarily in muscle tissues. Excessive glycogen storage within lysosomes may interrupt normal functioning of other organelles and leads to cellular injury. In turn, this leads to enlargement and dysfunction of the entire organ involved (eg, cardiomyopathy and muscle weakness). It has reported that the improper folding and trafficking of alpha-glucosidase resultinged from the genetic mutations may account for a significant number of Pomrope patients. […] We optimized this alpha-glucosidase assay in 1536-well plate format for identifying the novel small molecule inhibitors with the structures other than the sugar analogs in order to develop the new pharmacological chaperones. In particular, this assay is directed towards discovering compounds active in a more natural setting, tissue homogenate, that may have been missed by screens of the purified enzyme under more stringent conditions. This assay attempted to confirm hits from the primary screening using an alternate fluor than the primary screen used.
NCGC Assay Protocol Summary: This is a fluorogenic enzyme assay with Resorufin-alpha-D-glucopyranoside as the substrate and human spleen homogenate containing alpha-glucosidase as the enzyme preparation. Upon hydrolysis of this fluorogenic substrate, the resulting product, resorufin (which excites at 573 nm and emits at 610 nm) can be detected by a fluorescence plate reader. Data were normalized to the controls for basal activity (without enzyme) and 100% activity (with enzyme). The AC50 values were determined from concentration-response data modeled with the standard Hill equation. Assay buffer: 50 mM citric acid (titrated with potassium phosphate to pH 5.0), 0.01% Tween-20 (pH 5.0 is an optimal condition for this enzyme assay) 1536-well assay protocol for the alpha-glucosidase from human spleen homogenate: (1) Add 2 ul/well spleen homogenate (1 ug) (2) Add 23 nL compounds in DMSO solution. The final titration was 0.5 nM to 58 uM. (3) Add 2 ul of substrate (1 mM final) (4) Incubate at 37 C for 40 min (5) Add 2 ul stop solution (1M NaOH and 1M Glycine mixture, pH 10) (6) Detect the assay plate in a ViewLux plate reader (PerkinElmer) with […]. Keywords: Alpha-glucosidase, Pompe Disease, pharmacological chaperone, chaperone therapy, high throughput screening, alpha-glucosidase inhibitor, MLSMR, MLSCN, NIH Roadmap, qHTS and NCGC
Turning to `CC(=O)c1ccc(N2CCN(C(=O)c3ccc4c(c3)CC(=O)N4)CC2)cc1`, the “activity change, negative = inhibition” value was -5.87%.

On to `O=C1Cc2cc(S(=O)(=O)N3CCN(c4ccc(C(F)(F)F)cc4)CC3)ccc2N1`, for which the “activity change, negative = inhibition” value was -24.1% [at 130 µM].

Consider `N#Cc1ccc(N2CCN(S(=O)(=O)c3ccc4c(c3)CC(=O)N4)CC2)cc1`, for which the Potency was 1.63 µM [inhibitor] (active).

Turning to `CC(=O)c1ccc(N2CCN(C(=O)c3ccc4c(c3)CCC(=O)N4)CC2)cc1`, the “activity change, negative = inhibition” value is -2.32%.

With `CCCN1CNc2c(c(=O)[nH]c(=S)n2Cc2ccc(OC)c(OC)c2)C1`, the Potency was 5.01 µM (active).

For `CCCN1CNc2c(c(=O)[nH]c(=S)n2CCCc2ccccc2)C1`, the Potency was 35.5 µM (active).

For the molecule `CCCN1CNc2c(c(=O)[nH]c(=O)n2CCc2ccc(OC)c(OC)c2)C1`, the Potency is 15.8 µM (active).

In the case of `O=c1[nH]cc(C#Cc2ccccc2)c2ncncc12`, the “activity change, negative = inhibition” value was -8.47%.

Regarding `CC(=O)c1ccc(N2CCN(S(=O)(=O)c3ccc4c(c3)CCC(=O)N4)CC2)cc1`, the “activity change, negative = inhibition” value is 9.43%.

With `CCCN1CNc2c(c(=O)[nH]c(=S)n2CCc2ccccc2Cl)C1`, the Potency was 11.2 µM (active).

In the case of `CCCN1CNc2c(c(=O)[nH]c(=S)n2CCc2cccc(OC)c2)C1`, the Potency was 10 µM (active).

For the molecule `CCCN1CNc2c(c(=O)[nH]c(=S)n2CCc2cccc(C)c2C)C1`, the Potency is 3.98 µM (active).

`O=C1Cc2cc(S(=O)(=O)N3CCN(c4ccc(O)cc4)CC3)ccc2N1`: the Potency is 11.9 µM [inhibitor] (active).

On to `Cc1ccc(S(=O)(=O)N2CCN(C(=O)N(c3ccccc3)c3ccccc3)CC2)cc1`, for which the “activity change, negative = inhibition” value was -39.1% [at 130 µM].

Regarding `COc1ccc(CCc2c[nH]c(=O)c3cncnc23)cc1OC`, the “activity change, negative = inhibition” value was 0.972%.

Regarding `CCCN1CNc2c(c(=O)[nH]c(=S)n2CCc2ccc(Cl)c(Cl)c2)C1`, the Potency was 8.91 µM (active).

On to `CCCN1CNc2c(c(=O)[nH]c(=S)n2CCc2ccc(Cl)cc2)C1`, for which the Potency is 11.2 µM (active).

As to `CCCN1CNc2c(c(=O)[nH]c(=S)n2CCc2cc(OC)cc(OC)c2)C1`, the Potency is 7.94 µM (active).

For `CCCN1CNc2c(c(=O)[nH]c(=S)n2CCc2cccc(Cl)c2Cl)C1`, the Potency is 0.891 µM (active).

Regarding `Clc1ncc(C#Cc2ccccc2)c2ncncc12`, the “activity change, negative = inhibition” value was 8.26%.

`COc1ccc(CCn2c(=S)[nH]c(=O)c3[nH]cnc32)cc1OC`: the “activity change, negative = inhibition” value was 7.23%.

With `O=S(=O)(c1ccc(Cl)cc1)N1CCN(c2nc(-c3cccs3)nc3ccccc23)CC1`, the “activity change, negative = inhibition” value is 4.37%.

`COc1cccc(CCn2c(N)cc(=O)[nH]c2=S)c1OC`: the “activity change, negative = inhibition” value was 8.02%.

As to `CCCN1CNc2c(c(=O)[nH]c(=S)n2CCc2ccc(Cl)cc2Cl)C1`, the Potency is 7.94 µM (active).

Turning to `O=C1Cc2cc(S(=O)(=O)N3CCN(c4ccc(Br)cc4)CC3)ccc2N1`, the “activity change, negative = inhibition” value was -12.5% [at 130 µM].

As for `CC(=O)c1ccc(N2CCN(S(=O)(=O)c3ccc4c(c3)C(=O)OC4)CC2)cc1`, the “activity change, negative = inhibition” value was 9.03%.

On to `COc1ccc(CCn2c3c(c(=O)[nH]c2=S)CN(C(C)C)CN3)cc1OC`, for which the Potency was 12.6 µM (active).

Take `COc1ccc(CCn2c3c(c(=O)[nH]c2=S)CN(C)CN3)cc1OC`: the Potency was 31.6 µM (active).

In the case of `CCCN1CNc2c(c(=O)[nH]c(=S)n2CCc2c(OC)cccc2OC)C1`, the Potency is 35.5 µM (active).

For the molecule `CCCN1CNc2c(c(=O)[nH]c(=S)n2CCc2c(C)cccc2C)C1`, the Potency is 2.82 µM (active).

In the case of `CCCN1CNc2c(c(=O)[nH]c(=S)n2CCc2ccc(OC)cc2OC)C1`, the Potency is 8.91 µM (active).

On to `O=S(=O)(c1ccc(Cl)cc1)N1CCN(c2nc(Nc3cc(Cl)ccc3O)nc3ccccc23)CC1`, for which the “activity change, negative = inhibition” value is 7.06% [at 32.4 µM].

`CCCN1CNc2c(c(=O)[nH]c(=S)n2CCc2cc(C)cc(C)c2)C1`: the Potency was 4.47 µM (active).

On to `COC(=O)c1ccc(N2CCN(S(=O)(=O)c3ccc4c(c3)CC(=O)N4)CC2)cc1`, for which the Potency was 1.16 µM [inhibitor] (active).

As to `CCCN1CNc2c(c(=O)[nH]c(=S)n2CCc2cccc(C)c2)C1`, the Potency was 15.8 µM (active).

As for `CC(=O)N1CCN(S(=O)(=O)c2ccc3c(c2)CC(=O)N3)CC1`, the Potency was 14.9 µM [inhibitor] (active).

On to `COc1ccc(CCn2c3c(c(=O)[nH]c2=S)CN(Cc2ccccc2)CN3)cc1OC`, for which the Potency was 7.94 µM (active).

Turning to `CC(=O)c1ccc(N2CCN(S(=O)(=O)c3ccc4c(c3)CC(=O)N4)CC2)cc1`, the Potency was 1.03 µM [inhibitor] (active) and 943 nM [inhibitor] (active) and 2.06 µM [inhibitor] (active).

Regarding `CCCN1CNc2c(c(=O)[nH]c(=S)n2CCc2ccccc2C)C1`, the Potency was 12.6 µM (active).

On to `CCCN1CNc2c(c(=O)[nH]c(=S)n2CCc2cc(OC)ccc2OC)C1`, for which the Potency is 12.6 µM (active).
